Source: PubChem BioAssay (several laboratories)
This is a sample that favours compounds with a hit; in the whole collection about 4% have one here.
Rv3671c inh = inhibitors of M. tuberculosis serine protease Rv3671c. P9WHR9. inhibition, % at 5.96 µM. 320,000 compounds, 0.048% hits; in the data active means inhibition above about 38%;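 further: extracellular domain of Rv3671c used as enzyme; 0% = enzyme with DMSO and 100% = no enzyme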
Target sequence (P9WHR9 whole entry, looked up, the tested form may be a part): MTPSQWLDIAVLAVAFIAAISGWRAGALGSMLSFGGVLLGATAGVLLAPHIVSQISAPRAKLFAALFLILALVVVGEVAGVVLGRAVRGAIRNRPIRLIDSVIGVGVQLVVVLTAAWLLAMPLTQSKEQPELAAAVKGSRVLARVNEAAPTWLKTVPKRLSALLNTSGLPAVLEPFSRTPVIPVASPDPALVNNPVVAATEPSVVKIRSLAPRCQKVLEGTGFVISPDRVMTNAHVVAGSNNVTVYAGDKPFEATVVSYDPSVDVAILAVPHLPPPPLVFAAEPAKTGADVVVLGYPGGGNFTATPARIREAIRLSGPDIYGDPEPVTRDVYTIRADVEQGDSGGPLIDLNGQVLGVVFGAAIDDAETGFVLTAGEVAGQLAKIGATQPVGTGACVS
Mtb betalactam = beta-lactam sensitization of Mtb H37Rv; 330,000 compounds, 0.27% hits; M. tuberculosis H37Rv growth with meropenem, percent inhibition; inhibition, % at 25 µM; call rule not given here;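 further: growth measured after seven days incubation then overnight dye step; 0% = bacteria only wells and 100% = bacteria with antibiotic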
Mtb UGM inh = blocks M. tuberculosis UGM enzyme; P9WIQ1; purified UGM, fluorescence polarization probe displacement; inhibition, % at 10 µM; 320,000 compounds, 0.06% hits; AID 504406; in the data active means inhibition above about 10%, passing the limit was not always enough
RecA intein inh = blocks M. tuberculosis RecA intein splicing | cell-free RecA intein splicing, fluorescence | inhibition, % (concentration not given with the values) | 290,000 compounds, 0.75% hits | AID 2221; in the data active means inhibition above about 30%;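 further: 0% = vehicle wells and 100% = reference inhibitor control wells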
Mtb FBA inh = Mtb fructose-bisphosphate aldolase inhibition; P9WQA3; purified M. tuberculosis FBA, fluorescence read-out; inhibition, % at 1 µM; 360,000 compounds, 2.3% hits; in the data active means inhibition above about 27%;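 further: 0% = vehicle and 100% = reference inhibitor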
GDH-TPI inh = counter-screen for M. tuberculosis FBA inhibitors: GDH-TPI coupled enzymes; AID 588335; GDH-TPI coupled enzyme counterscreen, NADH absorbance; inhibition, % at 4.8 µM; 360,000 compounds, 1.2% hits; in the data active means inhibition above about 30%;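 further: 0% = DMSO wells and 100% = wells lacking the enzyme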
* marks the source's active call; other numbers are inactive results; i = inactive; / = not tested or not shown; + = active, no number.

SMILES	Rv3671c inh	Mtb betalactam	Mtb UGM inh	RecA intein inh	Mtb FBA inh	GDH-TPI inh
CS(=O)(=O)c1ccc2nc(NC(=O)c3ccccc3Cl)sc2c1	/	6	-1	-1	-1	19
COc1ccccc1C(=O)N/C(=C/c1ccc(Br)cc1)C(=O)N1CCOCC1	/	/	/	/	4	15
Cc1ccc(-n2nc(C)c3c2OC(N)=C(C#N)C3c2ccccc2F)cc1 (stereo not given)	-14	4	0	43*	-3	2
COc1ccccc1NC(=O)C1=C(C)N(c2ccccc2)C(=S)NC1c1cccc(C(F)(F)F)c1 (stereo not given)	0	-1	-1	1	0	4
CCOCCCn1c(=N)c(C(N)=S)cc2c(=O)n3cccc(C)c3nc21	0	-1	0	i	77*	5
CCCCNc1c(-c2ccc(-c3ccc(C(C)=O)cc3)c(OC)c2)nc2cnccn12	7	99	-1	-77	15	34*
COc1ccccc1N1CCN(Cc2ccccc2)CC1	0	-5	2	0	-1	10
O=C(CSc1nnc(-c2ccccc2Cl)o1)Oc1ccc(Br)cc1	6	-13	2	61*	-2	4
Cc1ccc(-c2nnc(N)s2)cc1	6	68	2	0	4	2
Cc1ccc(-c2cc(C(=O)N3CC(C)OC(C)C3)c3ccccc3n2)o1 (stereo not given)	-2	0	-1	-1	146*	12
Cc1cc(Nc2ccccc2Cl)c2ccccc2n1	10	-10	0	-1	0	37*
CCOC(=O)C1=CCC(c2cccn2C(=O)OC(C)(C)C)N(S(=O)(=O)c2ccc(C)cc2)C1 (stereo not given)	/	/	/	/	2	/
COC(=O)c1ccc(/C=N/NC(=O)CC(=O)NC(C)C)cc1	-5	6	1	1	-3	3
O=C(c1ccco1)N1CCN(Cc2cccc3ccccc23)CC1	14	4	1	3	3	4
Cc1c(-c2nc3ccccc3[nH]2)cnn1C	-1	-2	3	/	3	10
COc1cc(OC)cc(C2C(C#N)=C(N)Oc3n[nH]c(-c4cccnc4)c32)c1 (stereo not given)	-16	1	2	50*	-2	-3
Cc1ccc(/C=N\Nc2cn[nH]c(=O)c2Cl)cc1	1	18	1	-1	-2	48*
Oc1ccc(C=Nc2ccccc2-c2nc3ccccc3[nH]2)cc1	1	1	-2	-7	+	20
COc1cc(/C=N/NC(=O)c2nnn(-c3nonc3N)c2-c2cccs2)ccc1O	-2	-3	1	0	4	47*
Cn1cc(/C=C(\NC(=O)c2ccccc2Cl)C(=O)NCCN2CCOCC2)c2ccccc21	0	-2	0	0	-4	25
COC(=O)CCC(=O)NC(=S)Nc1ccccc1F	2	-11	0	1	-2	9
COc1ccc(OC)c(Nc2nc(N)c([N+](=O)[O-])c(N3CCOCC3)n2)c1	5	3	5	2	1	11
N#Cc1c(-c2ccco2)cc(-c2cccnc2)nc1N	2	-17	7	-8	181*	20
C=C(C)COc1ccc2c(C)c(CCC(=O)NC3CC3)c(=O)oc2c1	0	3	0	-2	+	18
COc1cc(C)c(/C=C/C(C)=C/C=C/C(C)=C/C(=O)O)c(C)c1C	1	98	4	4	-1	61*
SMILES	Rv3671c inh	Mtb betalactam	Mtb UGM inh	RecA intein inh	Mtb FBA inh	GDH-TPI inh
O=C(Oc1cc2oc(=O)c3c(c2cc1Cl)CCCC3)c1cccs1	-6	27	2	-11	173*	10
COc1ccc(OCCCC(=O)Nc2cc(S(=O)(=O)N3CCCCC3)ccc2C)cc1	-1	-9	-2	/	4	0
CC(O)/C=C/C1OC(=O)CC1Nc1ccc(C=O)cc1 (stereo not given)	8	-4	-1	-3	0	34*
COc1ccc2cc3c(N)nn(C(=O)c4ccc(F)cc4)c3nc2c1	-21	1	0	-1	1	41*
O=C(O)CCCN1C(=O)C(=O)/C(=C(/O)c2ccc(Cl)cc2)C1c1ccccc1 (stereo not given)	-14	-6	6	1	4	41*
C=CCNC(=O)/C(C#N)=C/c1c(N2CC(C)OC(C)C2)nc2ccccn2c1=O (stereo not given)	-8	-8	1	-241	126*	4
CCOCCCn1c(=NC(C)=O)c(C#N)cc2c(=O)n3cccc(C)c3nc21	3	-9	1	i	+	2
